In ChEMBL document CHEMBL3988442, “University of Dundee, Small-Polar-MMV Screening Library” (2021) one finds Percent Effect data, which are given here for four compounds.

Each structure is given as a SMILES string. For some of these results: Entries with a potency or affinity are not part of this list.

Holding throughout (parameters): scale not given: direction of the effect not stated beside the values
The target in test [1] is Protein translocase subunit SecA (Escherichia coli (strain K12)) (UniProt P10408). Briefly: Assay to Identify E. coli SecA ATPase Inhibitors. It counts as functional. As to conditions: 30 µM.
Sequence of Protein translocase subunit SecA (Escherichia coli (strain K12)) (P10408 whole entry): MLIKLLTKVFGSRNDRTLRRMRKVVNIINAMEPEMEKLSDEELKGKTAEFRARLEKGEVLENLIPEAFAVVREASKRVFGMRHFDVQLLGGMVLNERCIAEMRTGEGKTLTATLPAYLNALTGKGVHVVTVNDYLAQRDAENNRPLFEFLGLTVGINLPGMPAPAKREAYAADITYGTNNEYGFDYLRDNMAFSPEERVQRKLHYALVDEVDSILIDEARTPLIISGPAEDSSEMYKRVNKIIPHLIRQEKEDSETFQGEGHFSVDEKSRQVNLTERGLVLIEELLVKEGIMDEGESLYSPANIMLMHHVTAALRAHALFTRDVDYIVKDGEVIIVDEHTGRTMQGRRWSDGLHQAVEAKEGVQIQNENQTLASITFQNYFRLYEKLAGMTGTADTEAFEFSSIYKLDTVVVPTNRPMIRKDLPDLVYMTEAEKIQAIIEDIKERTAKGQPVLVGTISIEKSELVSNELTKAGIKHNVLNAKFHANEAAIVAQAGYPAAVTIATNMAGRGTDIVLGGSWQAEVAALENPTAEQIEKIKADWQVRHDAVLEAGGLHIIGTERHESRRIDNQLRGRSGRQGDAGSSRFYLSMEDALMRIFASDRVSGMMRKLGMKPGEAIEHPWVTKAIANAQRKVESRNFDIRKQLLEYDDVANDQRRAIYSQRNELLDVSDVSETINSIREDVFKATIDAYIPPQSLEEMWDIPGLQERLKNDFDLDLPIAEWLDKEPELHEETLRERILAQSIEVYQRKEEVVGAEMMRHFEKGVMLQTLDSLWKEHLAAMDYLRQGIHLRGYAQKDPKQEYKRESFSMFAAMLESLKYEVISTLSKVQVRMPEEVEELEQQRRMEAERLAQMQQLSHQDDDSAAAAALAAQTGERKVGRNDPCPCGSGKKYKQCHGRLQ
The target in test [2] is T1, Ubiquitin-activating enzyme e1, putative (Leishmania donovani (strain BPK282A1)) (UniProt E9BSI1).
T1 sequence (whole entry): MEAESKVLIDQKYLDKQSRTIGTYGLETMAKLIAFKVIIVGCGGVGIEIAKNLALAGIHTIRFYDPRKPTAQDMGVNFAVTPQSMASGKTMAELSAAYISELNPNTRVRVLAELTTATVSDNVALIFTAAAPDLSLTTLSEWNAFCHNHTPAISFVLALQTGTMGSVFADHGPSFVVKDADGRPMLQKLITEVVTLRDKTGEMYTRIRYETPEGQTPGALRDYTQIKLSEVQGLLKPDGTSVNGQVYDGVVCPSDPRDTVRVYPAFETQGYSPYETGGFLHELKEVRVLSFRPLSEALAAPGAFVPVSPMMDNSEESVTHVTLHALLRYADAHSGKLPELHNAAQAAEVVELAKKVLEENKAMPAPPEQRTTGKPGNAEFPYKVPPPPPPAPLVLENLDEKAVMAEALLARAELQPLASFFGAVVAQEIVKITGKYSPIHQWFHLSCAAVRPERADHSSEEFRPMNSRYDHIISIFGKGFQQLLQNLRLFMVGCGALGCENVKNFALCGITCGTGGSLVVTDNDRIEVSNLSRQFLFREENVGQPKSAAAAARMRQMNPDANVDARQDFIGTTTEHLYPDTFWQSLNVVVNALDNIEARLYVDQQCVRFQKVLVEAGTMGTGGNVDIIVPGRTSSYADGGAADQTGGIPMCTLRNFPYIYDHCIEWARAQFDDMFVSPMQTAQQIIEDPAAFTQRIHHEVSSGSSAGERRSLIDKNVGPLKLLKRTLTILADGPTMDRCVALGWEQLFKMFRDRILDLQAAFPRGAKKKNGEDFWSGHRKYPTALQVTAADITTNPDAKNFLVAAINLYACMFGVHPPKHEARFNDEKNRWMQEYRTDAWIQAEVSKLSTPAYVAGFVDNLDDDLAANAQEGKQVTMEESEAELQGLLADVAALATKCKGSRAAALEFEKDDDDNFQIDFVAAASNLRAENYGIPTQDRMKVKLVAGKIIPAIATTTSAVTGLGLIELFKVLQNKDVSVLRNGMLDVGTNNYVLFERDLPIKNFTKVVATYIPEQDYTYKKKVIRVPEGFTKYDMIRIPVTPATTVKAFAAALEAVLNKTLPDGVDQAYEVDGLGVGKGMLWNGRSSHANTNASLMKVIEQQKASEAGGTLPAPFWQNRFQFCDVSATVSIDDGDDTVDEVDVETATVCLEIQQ
Put plainly: Leishmania donovani Ubiquitin Activating Enzyme (LdE1). It counts as functional. As to conditions: 30 µM.

In test [3] the target is T2, Aspartate--tRNA(Asp/Asn) ligase (Mycobacterium tuberculosis (strain ATCC 25618 / H37Rv)) (UniProt P9WFW3). Also: in the data most compounds retested in dose-response had high values.
T2 sequence (whole entry): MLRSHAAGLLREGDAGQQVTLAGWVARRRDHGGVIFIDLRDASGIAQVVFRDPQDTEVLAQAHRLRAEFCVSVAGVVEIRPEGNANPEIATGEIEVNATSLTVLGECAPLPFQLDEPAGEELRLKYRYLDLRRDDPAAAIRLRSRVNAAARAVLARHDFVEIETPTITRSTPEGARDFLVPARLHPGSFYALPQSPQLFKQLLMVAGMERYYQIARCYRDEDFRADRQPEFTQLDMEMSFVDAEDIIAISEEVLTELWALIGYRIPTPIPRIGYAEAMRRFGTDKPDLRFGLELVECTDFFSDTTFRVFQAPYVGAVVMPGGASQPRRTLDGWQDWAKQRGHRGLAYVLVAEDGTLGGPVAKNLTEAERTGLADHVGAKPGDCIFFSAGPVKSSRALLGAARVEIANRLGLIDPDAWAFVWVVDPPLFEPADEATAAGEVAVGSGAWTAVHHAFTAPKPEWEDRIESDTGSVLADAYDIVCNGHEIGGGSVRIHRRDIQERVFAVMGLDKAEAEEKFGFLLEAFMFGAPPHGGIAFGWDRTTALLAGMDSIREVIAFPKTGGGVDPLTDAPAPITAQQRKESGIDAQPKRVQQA
Put plainly: Assay for Asp RNA synthetase-1 from Mycobacterium tuberculosis. It counts as functional. Conditions: 30 µM.

In test [4] the target is AMP-activated protein kinase, AMPK (Homo sapiens) (UniProt P54646+O43741+P54619+Q9UGJ0+Q9Y478+Q13131+Q9UGI9). Briefly: AMP-dependent Kinase enzyme assay. An in vitro enzyme assay that detects ADP turnover that is directly proportional to AMPK activity. This uses naive AMPK that is activated during the assay with MK-8722. It counts as functional. Conditions: 30 µM.
In test [5] the target is Sialic acid-binding Ig-like lectin 9 (Homo sapiens) (UniProt Q9Y336). Put plainly: Hs-Siglec9 ALPHAscreen SOP 20170721. As to conditions: 10 µM.
Sequence of Sialic acid-binding Ig-like lectin 9 (Homo sapiens) (Q9Y336 whole entry): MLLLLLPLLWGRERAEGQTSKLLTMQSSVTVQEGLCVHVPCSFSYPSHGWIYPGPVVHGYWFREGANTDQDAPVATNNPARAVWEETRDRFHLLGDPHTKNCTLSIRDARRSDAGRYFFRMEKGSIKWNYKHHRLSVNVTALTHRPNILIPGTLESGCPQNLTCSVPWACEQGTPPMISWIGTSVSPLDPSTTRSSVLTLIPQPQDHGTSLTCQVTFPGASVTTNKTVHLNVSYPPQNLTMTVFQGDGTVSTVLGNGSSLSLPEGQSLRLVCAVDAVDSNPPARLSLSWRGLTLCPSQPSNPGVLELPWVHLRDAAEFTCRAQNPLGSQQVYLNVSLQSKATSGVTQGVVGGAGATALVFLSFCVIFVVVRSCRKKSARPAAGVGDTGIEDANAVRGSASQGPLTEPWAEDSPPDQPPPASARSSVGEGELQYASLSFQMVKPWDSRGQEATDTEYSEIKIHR
Test [6] has as its system Trypanosoma cruzi. Put plainly: Trypanosoma cruzi phosphomannomutase and mannose-1-phosphate guanylyltransferase assay. It counts as functional. As to conditions: 10 µM.
Test [7] concerns the target T3, Arginase-2, mitochondrial (Homo sapiens) (UniProt P78540).
T3 sequence (whole entry): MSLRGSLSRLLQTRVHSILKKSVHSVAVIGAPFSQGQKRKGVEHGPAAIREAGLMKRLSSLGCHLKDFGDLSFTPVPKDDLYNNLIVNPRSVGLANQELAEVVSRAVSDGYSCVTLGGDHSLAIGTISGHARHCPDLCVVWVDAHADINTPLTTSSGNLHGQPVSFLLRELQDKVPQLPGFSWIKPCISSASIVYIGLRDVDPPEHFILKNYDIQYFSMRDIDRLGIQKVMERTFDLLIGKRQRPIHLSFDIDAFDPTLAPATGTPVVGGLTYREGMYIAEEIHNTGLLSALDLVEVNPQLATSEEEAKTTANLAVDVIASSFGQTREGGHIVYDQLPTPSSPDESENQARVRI
Briefly: in vitro enzyme assay to detect the production of urea directly proportional to the activity of Arginase II. Also: in the data most compounds retested in dose-response had high values. It counts as functional. As to conditions: 33.3 µM.

For test [8], the target named is T4, Proteasome subunit beta (Trypanosoma cruzi) (UniProt O96673).
T4 sequence (whole entry): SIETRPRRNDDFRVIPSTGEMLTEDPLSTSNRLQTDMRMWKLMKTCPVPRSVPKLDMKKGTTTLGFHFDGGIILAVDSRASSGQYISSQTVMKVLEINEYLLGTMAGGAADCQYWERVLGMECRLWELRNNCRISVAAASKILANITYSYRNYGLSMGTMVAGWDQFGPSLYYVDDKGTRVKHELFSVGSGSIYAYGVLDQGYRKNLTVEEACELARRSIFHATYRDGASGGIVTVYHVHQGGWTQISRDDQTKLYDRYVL
Briefly: Trypanosoma cruzi proteasome chymotrypsin-like activity (TcProtChymo) assay. Also: in the data most compounds retested in dose-response had high values. It counts as functional. As to conditions: 9.37 µM.

The species named for test [9] is Homo sapiens. Briefly: To identify inhibition of the IFN signalling (Jak-Stat) pathway via expression of an eGFP reporter gene under the control of an IFN-stimulated response element (ISRE) containing MxA promoter. Conditions: 30 µM. It counts as functional.
For test [10], the target named is Shiga toxin 2 (Escherichia coli O157:H7) (UniProt P09385+P09386). Briefly: E. coli 0.157:H7 Shiga Toxin SOP - stx2 screening assay. It counts as functional. Conditions: 30 µM.
For test [11], the target named is T5, Tyrosyl-tRNA synthetase, putative (Trypanosoma cruzi (strain CL Brener)) (UniProt Q4DSP6).
T5 sequence (whole entry): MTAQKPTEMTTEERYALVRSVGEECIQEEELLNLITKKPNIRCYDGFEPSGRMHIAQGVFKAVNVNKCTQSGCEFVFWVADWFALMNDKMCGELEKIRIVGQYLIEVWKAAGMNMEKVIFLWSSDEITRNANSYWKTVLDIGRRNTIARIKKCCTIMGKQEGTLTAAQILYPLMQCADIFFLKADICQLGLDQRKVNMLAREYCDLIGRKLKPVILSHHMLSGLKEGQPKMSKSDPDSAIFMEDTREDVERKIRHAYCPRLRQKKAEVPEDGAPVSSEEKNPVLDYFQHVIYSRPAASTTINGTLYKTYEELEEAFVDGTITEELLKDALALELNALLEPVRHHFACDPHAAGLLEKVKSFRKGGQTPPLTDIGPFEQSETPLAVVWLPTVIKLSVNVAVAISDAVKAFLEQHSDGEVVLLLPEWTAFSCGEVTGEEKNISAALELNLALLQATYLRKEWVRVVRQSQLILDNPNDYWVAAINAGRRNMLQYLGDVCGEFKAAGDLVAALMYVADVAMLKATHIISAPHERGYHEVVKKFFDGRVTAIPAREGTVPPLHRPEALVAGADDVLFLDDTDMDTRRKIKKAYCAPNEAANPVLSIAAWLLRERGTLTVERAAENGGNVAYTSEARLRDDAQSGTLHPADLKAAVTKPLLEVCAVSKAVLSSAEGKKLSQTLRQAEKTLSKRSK
Put plainly: Trypanosoma cruzi tyrosyl tRNA synthetase (TcYRS) _High Tyrosine SOP. Also: in the data most compounds retested in dose-response had high values. It counts as functional. Conditions: 30 µM.

Test [12] deals with T5, Tyrosyl-tRNA synthetase, putative (Trypanosoma cruzi (strain CL Brener)). Put plainly: Trypanosoma cruzi tyrosyl tRNA synthetase (TcYRS) SOP. It counts as functional. Conditions: 30 µM.
Test [13] deals with Chromo domain-containing protein 1 (Saccharomyces cerevisiae (strain ATCC 204508 / S288c) (Baker's yeast)) (UniProt P32657). Briefly: ScCHD-1 Enzyme Inhibition Assay. Also: in the data most compounds retested in dose-response had high values. It counts as functional. Conditions: 30 µM.
Sequence of Chromo domain-containing protein 1 (Saccharomyces cerevisiae (strain ATCC 204508 / S288c) (Baker's yeast)) (P32657 whole entry, the tested form may be a part): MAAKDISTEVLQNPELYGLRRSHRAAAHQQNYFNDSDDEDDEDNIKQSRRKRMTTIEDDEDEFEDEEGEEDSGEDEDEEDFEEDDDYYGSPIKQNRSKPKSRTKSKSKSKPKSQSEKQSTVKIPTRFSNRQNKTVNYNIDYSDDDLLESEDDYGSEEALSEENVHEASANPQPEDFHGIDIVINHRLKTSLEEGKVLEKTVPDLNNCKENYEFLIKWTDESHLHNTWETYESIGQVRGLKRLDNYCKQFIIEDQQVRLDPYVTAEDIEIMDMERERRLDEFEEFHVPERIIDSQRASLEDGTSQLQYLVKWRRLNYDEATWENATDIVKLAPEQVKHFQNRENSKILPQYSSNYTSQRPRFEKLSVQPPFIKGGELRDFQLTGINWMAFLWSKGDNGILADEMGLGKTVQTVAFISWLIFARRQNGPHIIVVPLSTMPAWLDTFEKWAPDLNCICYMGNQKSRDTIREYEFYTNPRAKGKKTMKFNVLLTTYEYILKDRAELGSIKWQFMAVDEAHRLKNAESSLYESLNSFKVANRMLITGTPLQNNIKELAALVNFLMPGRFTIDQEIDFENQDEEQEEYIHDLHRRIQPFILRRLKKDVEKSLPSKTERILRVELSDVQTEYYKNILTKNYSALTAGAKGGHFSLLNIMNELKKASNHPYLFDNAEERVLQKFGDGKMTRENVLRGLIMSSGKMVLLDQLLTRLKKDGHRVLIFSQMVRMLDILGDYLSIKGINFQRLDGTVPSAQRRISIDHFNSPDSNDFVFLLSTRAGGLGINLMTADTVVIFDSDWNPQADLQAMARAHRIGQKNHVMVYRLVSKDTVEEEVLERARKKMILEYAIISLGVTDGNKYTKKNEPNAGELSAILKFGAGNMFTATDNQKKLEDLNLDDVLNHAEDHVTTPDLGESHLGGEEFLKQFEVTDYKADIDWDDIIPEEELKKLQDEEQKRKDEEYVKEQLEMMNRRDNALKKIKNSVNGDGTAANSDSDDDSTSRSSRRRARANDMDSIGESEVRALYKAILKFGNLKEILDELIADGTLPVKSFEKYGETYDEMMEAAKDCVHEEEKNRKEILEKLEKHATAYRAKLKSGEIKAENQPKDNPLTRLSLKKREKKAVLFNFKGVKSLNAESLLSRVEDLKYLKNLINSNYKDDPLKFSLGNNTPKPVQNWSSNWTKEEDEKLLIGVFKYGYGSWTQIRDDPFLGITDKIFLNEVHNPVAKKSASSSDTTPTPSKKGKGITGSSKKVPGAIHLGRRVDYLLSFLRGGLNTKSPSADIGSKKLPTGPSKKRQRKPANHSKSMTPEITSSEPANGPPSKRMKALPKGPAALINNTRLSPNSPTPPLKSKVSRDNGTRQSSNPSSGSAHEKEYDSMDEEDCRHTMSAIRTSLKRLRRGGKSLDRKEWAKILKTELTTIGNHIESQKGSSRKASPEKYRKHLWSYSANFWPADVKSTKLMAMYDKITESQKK

For the compound `CC(C)(C)n1cc(C2=CCN(CCc3ccccc3)CC2)cn1`, the Percent Effect was 0.726% in test [1]; 1.39% in test [2]; -2.65% in [3]; -7.35% in [4]; -1.87% in test [5]; 5.93% in test [6]. For the same compound, the Percent Effect was 24.3% in test [7]; 14.7% in [8]; 11.7% in test [9]; -75.6% in test [10]; 6.32% in test [11]; 12.8% in [12]. Moreover, the Percent Effect in [13] was -5.1%.
As to `O=C(C1CCC1)N1CCC2(CC1)OCCO2`, the Percent Effect in [1] was -3.54%; in [2] it was -2.63%; in [3], -4.73%; in test [4] it was 2.75%; in [5], 1.15%; in [6] it was -1.85%. Moreover, the Percent Effect is 7.1% in [7]; 6.04% in test [8]; 5.13% in test [9]; -1.29% in test [10]; 0% in test [11]; 5.2% in test [12]. Also, the Percent Effect in [13] is -0.64%.
Consider `CN1C(=O)C2(CCN(CC3CC3)CC2)c2ccccc21`, for which the Percent Effect in [1] was -0.0958%; in test [2] it was 10.8%; in test [3], -2.95%; in [4], -1.71%; in [5], -10.2%; in [6], -6.16%. Besides, the Percent Effect is 0.955% in test [7]; 16.4% in test [8]; -8.93% in test [9]; -0.91% in [10]; 2.16% in [11]; 17.9% in [12]. The Percent Effect in test [13] was -2.43%.
As for `CC(C)CN1CCC2(C1)CN(c1ncccn1)C2`, the Percent Effect was -1.21% in [1]; 13.3% in [2]; 3.02% in [3]; 6.7% in test [4]; -5.1% in test [5]; -3.15% in test [6]. The Percent Effect in test [7] is -3.03%; in test [8], 10.3%; in test [9] it was 5.15%; in [10], -15.1%; in test [11] it was 5.32%; in test [12] it was 11.5%. For the same compound, the Percent Effect in test [13] is -4.75%.
